{
  "source": "PubChem BioAssay (NCI)",
  "note": "The panel holds about 83,000 compounds, 20% with a hit somewhere; the sample as a whole holds those more often.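 Single-dose data. Exposure time 48 hours. Values below 10 considered active.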 A number with no mark means an inactive call. Calls of active or inactive are those of the source.",
  "data": [
    {"tested_on": "MDA-MB-468 breast", "experiment": "NCI-60 one-dose screen, 48 h (100 = growth as untreated, 0 = no growth, -100 = all killed)", "details": "10 µM unless noted", "values": [
      {"smiles": "Brc1ccc(-c2cn3ccnc3c(-c3ccc(Br)cc3)n2)cc1", "growth": "33.2%"},
      {"smiles": "CC(=O)c1c[nH]c2ccc(-c3ccnc(Nc4ccc(NC(=O)c5cccc(F)c5)c(CN5CCOCC5)c4)n3)cc12", "growth": "-32.9% (active)"},
      {"smiles": "COc1cc(-c2cc(/C=C/C(=O)c3ccc4c(c3)OCO4)[nH]n2)cc(OC)c1OC", "growth": "-4.54% (active)"},
      {"smiles": "O=C1Nc2cc(Cl)ccc2/C1=C\\c1ccc(OCc2ccc([N+](=O)[O-])cc2)cc1", "growth": "52%"},
      {"smiles": "O=C1CSc2ccccc2N1", "growth": "112%"},
      {"smiles": "N/C(=N\\O)c1ncc(-c2ccc(C(F)(F)F)cc2)c(NC2CCCCCC2)n1", "growth": "-20.4% [100 µM] (active)"},
      {"smiles": "O=C1C(Cl)=C(SC2=NCCN2)C(=O)c2ccccc21", "growth": "0.366% (active)"},
      {"smiles": "COc1ccc(/C=C2\\SC(=Nc3cc(C)on3)NC2=O)cc1", "growth": "95.6%"},
      {"smiles": "Nc1nc2c(nnn2Cc2ccc(Cl)c(Cl)c2)c(=O)[nH]1", "growth": "103%"},
      {"smiles": "O=C1C2=C(C(=O)c3c(O)cccc31)C(c1ccco1)c1sc(=O)[nH]c1S2", "note": "(centres undefined)", "growth": "7.85% (active)"},
      {"smiles": "CC[C@H](Nc1nc(N)nc(C)c1C#N)c1nc2cccc(CN(C)c3ncc(C(=O)NO)cn3)c2c(=O)n1-c1ccccc1", "growth": "-11.3% (active)"},
      {"smiles": "Cc1ccc(C2CC(c3nc(-c4ccc(Cl)cc4)oc3C)=NN2C(=O)c2ccncc2)cc1", "note": "(centres undefined)", "growth": "97.8%"},
      {"smiles": "COc1cc(Nc2ncccc2C(=O)NCc2cn(Cc3cccc(Oc4ccccc4)c3)nn2)cc(OC)c1", "growth": "18.6%"},
      {"smiles": "CCCCCCCCCCCCCCCCCC1OCC(COC(=O)O[C@]2(CC)C(=O)OCc3c2cc2n(c3=O)Cc3cc4ccccc4nc3-2)O1", "note": "(some centres undefined)", "growth": "69.9%"},
      {"smiles": "CCN1C(=O)N(CC)C2C1NN=c1s/c(=C\\c3cccc(F)c3)c(=O)n12", "note": "(centres undefined)", "growth": "-21.8% (active)"},
      {"smiles": "CCC(O)C(C)(C)C", "note": "(centres undefined)", "growth": "115%"},
      {"smiles": "COc1cccc(Cc2nn3cc(-c4ccccc4)nc3s2)c1", "growth": "92.1%"},
      {"smiles": "COc1cccc(C(=O)Nc2ccc(CN3CCc4nc5cc(OC)c(OC)cc5cc43)cc2)c1", "growth": "63.6%"},
      {"smiles": "CCCN1CN2C(=O)N3CN(CCC)CN4C(=S)N(C1)C2C34", "note": "(centres undefined)", "growth": "107%"},
      {"smiles": "CC/C=C\\C[C@H]1C/C=C2/C(=O)C=C[C@H]2C/C=C\\CCCC(=O)O1", "growth": "31.7%"},
      {"smiles": "CCOc1cccc(/C=N/NC(=O)c2ccc(Nc3ccnc(C(F)(F)F)c3)cc2)c1O", "growth": "-20.9% (active)"},
      {"smiles": "Cc1ncc(C(=O)Nc2ccc(CN3CCN(C)CC3)c(C(F)(F)F)c2)cc1C#Cc1cncc2ncccc12", "growth": "99.3%"},
      {"smiles": "COc1ccc(-c2cc(-c3cccnc3)nc3sc4c(=O)n(-c5ccc(C)cc5)cnc4c23)cc1OC", "growth": "93.7%"},
      {"smiles": "Oc1cccc2c1NCCC2", "growth": "-8.83% (active)"},
      {"smiles": "CC1(C)NCCC[C@]2(C)[C@H]3CC[C@@H]4[C@H]5[C@H](C(=O)/C=C/c6ccco6)CC[C@]5(CO)CC[C@@]4(C)[C@]3(C)CC[C@@H]12", "growth": "87.9%"},
      {"smiles": "COc1ccc(-c2nc(N3CCN(C(=O)C4CCCCC4)CC3)c3c4c(sc3n2)CCCC4)cc1", "growth": "-17.4% (active)"},
      {"smiles": "O=C1NCC2CCCC1C2", "note": "(centres undefined)", "growth": "105%"},
      {"smiles": "O=[N+]([O-])c1ccc(NC(=S)NNC(=S)Nc2ccc(Br)cc2)cc1", "growth": "82.5%"},
      {"smiles": "CCN1CCN(Cc2ccc(NC(=O)Nc3ccc(-n4ccc5c(NC(=O)c6ccccc6)nccc54)cc3)cc2C(F)(F)F)CC1", "growth": "60.1%"},
      {"smiles": "CN(C)CCCNc1c2ccccc2nc2ccccc12", "growth": "83.4%"},
      {"smiles": "CCCCCCCCCCCCCCCCCBr", "growth": "99.8%"},
      {"smiles": "Cc1cccc2nnc(-c3ccccc3)n12", "growth": "106%"},
      {"smiles": "S=C=Nc1ccc2ccccc2c1", "growth": "97.3%"},
      {"smiles": "COc1cc(C(=O)N2CCN(c3ccccc3)CC2)c2ccccc2n1", "growth": "5.08% (active)"},
      {"smiles": "O=C(Nc1ccc(I)cc1F)c1cc(Cl)ccc1O", "growth": "-1.5% (active)"},
      {"smiles": "O=C(Nc1ccccc1)C(CCCCN1C(=O)c2ccccc2C1=O)N1C(=O)c2ccccc2C1=O", "note": "(centres undefined)", "growth": "103%"},
      {"smiles": "COc1ccc(-c2cc(-c3ccc(Cl)cc3)nc3nc(N)nn23)cc1", "growth": "78.5%"},
      {"smiles": "O=C(CN1CCN(c2cc3c(cc2F)c(=O)c(C(=O)O)cn3C2CC2)CC1)Nc1ccc(C(=O)/C=C/c2ccccc2)cc1", "growth": "33.8%"},
      {"smiles": "CCn1cc(C(=O)NN=C2CCCC2)c(=O)c2ccc(C)nc21", "growth": "91.8%"}
    ]}
  ]
}
